# Biological target: Metabotropic glutamate receptor 8 (Rattus norvegicus) (UniProt P70579)
# Assay: mGlu8 positive allosteric modulation fold shift – cell-based, rat receptor, Ga15, calcium, 10 µM, mechanism study for mGlu8/mGlu7 PAM project, SAR follow-up (AID 743427)
# Conditions: rat mGlu8/Ga15, Fluo-4 calcium, glutamate CRC; glutamate CRC left shift; at 10 µM; stronger effect = higher value
smiles,measurement,value
COC(=O)c1ccc(-n2c(C)cc(C(=O)CSc3ccc(NC(C)=O)cc3)c2C)cc1,fold shift,4.77
